Screening results (PubChem)
PP5 inh – PP5 phosphatase inhibitors, primary screen, biochemical, fluorescence; Serine/threonine-protein phosphatase 5 (Homo sapiens), P53041; purified PP5c, OMFP substrate fluorescence; inhibition, % at 6.7 µM; 320,000 tested, 0.18% active; AID 1987, 2009;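 active = inhibition above the campaign's mean inhibition across all tested compounds plus 3 SD, cut at about 9.5% in these data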
PREPL inh – PREPL enzyme inhibitors, primary screen, biochemical, fluorescence polarization. Prolyl endopeptidase-like (Homo sapiens), Q4J6C6. recombinant PREPL, fluorescence polarization activity-based probe. inhibition, % at 5.96 µM. 320,000 tested, 0.68% active. AID 2751, 2010; in the data active = inhibition above about 43%
Rpn11 block – Rpn11 (PSMD14) deubiquitinase inhibitors, primary screen, biochemical, fluorescence polarization, uHTS; 26S proteasome non-ATPase regulatory subunit 14 (Homo sapiens), O00487; human 26S proteasome, Ub4-pepOG fluorescence polarization; 20S core pre-blocked with epoxomicin; inhibition, % at 20 µM; 360,000 tested, 0.59% active; AID 588493, 2011;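 active = inhibition at 20 µM, scaled to each plate's controls, above about 33%, limit read from the data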
NadD block – inhibitors of S. aureus NadD, primary screen, biochemical, colorimetric, uHTS | AID 602399, 2012 | inhibition, % at 20 µM | 360,000 tested, 0.78% active | purified NadD enzyme, colorimetric absorbance read-out | Nicotinate-nucleotide adenylyltransferase NadD (Staphylococcus aureus N315); in the data active = inhibition above about 26%
PP1 counter – PP1-alpha phosphatase inhibitors, primary screen, counter-screen for PP5 inhibitor project, biochemical, fluorescence, OMFP substrate, single point | Serine/threonine-protein phosphatase PP1-alpha catalytic subunit (Homo sapiens), P62136 | purified PP1alpha | inhibition, % at 6.7 µM | 320,000 tested, 0.9% active | AID 2235, 2010;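 active = inhibition above the mean inhibition of all tested compounds plus 3 SD, computed separately for each screening campaign, cut at about 15% in these data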
Target sequence (P62136 whole entry, looked up): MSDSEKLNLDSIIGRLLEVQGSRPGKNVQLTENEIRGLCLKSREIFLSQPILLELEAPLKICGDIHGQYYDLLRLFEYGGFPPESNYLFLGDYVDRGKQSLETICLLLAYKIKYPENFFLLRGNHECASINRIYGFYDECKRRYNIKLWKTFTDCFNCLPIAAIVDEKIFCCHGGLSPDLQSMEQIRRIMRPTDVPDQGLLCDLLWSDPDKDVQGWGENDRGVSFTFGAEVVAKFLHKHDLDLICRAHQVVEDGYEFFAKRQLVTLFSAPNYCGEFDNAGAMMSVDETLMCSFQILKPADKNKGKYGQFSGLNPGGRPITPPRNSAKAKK
Rpn11 inh conf – Rpn11 (PSMD14) deubiquitinase inhibitors, confirmation, biochemical, fluorescence polarization, single concentration; 1,900 tested, 29% active; purified human 26S proteasome, Ub4-pepOG fluorescence polarization; proteasome pretreated with epoxomicin; shares compounds with Rpn11 block; inhibition, % at 20 µM
MMP-2 counter – MMP-2 enzyme inhibition, confirmation, counter-screen for RPN11 inhibitor project, biochemical, fluorescence, single concentration. recombinant MMP-2, FRET peptide cleavage fluorescence. inhibition, % at 20 µM. shares compounds with Rpn11 block. 1,900 tested, 4% active;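 note: human MMP-2 activated beforehand with APMA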
Thrombin FP – bovine thrombin protease inhibition, confirmation, counter-screen for Rpn11 inhibitor project, biochemical, fluorescence polarization, single concentration; AID 602333, 2012; inhibition, % at 20 µM; shares compounds with Rpn11 block; 1,900 tested, 13% active; bovine thrombin cleavage of Ub4-pepOG;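 active = mean inhibition at least 40% at 20 µM, or signal 3 deviations below plate average, so some actives read negative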
A number is an active result. Sampled rows, rich in hits. Any-hit rate of the full collection: about 2.4%. Cut-off read from the data, not from the text of the source, unless noted: active = inhibition above about 40%; inactive = the rest.

COc1ccc(S(=O)(=O)N2CCCC(C(=O)NCc3cccnc3)C2)cc1 (stereo not drawn) was read as PP5 inh inactive, PREPL inh inactive, Rpn11 block inactive, NadD block inactive and PP1 counter inactive.
`CC12CCC(C/C1=N/O)C2(C)CBr` (stereo not drawn) gave PP5 inh inactive, PREPL inh inactive, Rpn11 block 32.1, NadD block inactive, PP1 counter inactive, Rpn11 inh conf inactive, MMP-2 counter inactive and Thrombin FP inactive.
For COc1ccc(/C=C2\Oc3cc(OCC(N)=O)ccc3C2=O)cc1OC the results were PP5 inh inactive, PREPL inh inactive, Rpn11 block inactive, NadD block inactive and PP1 counter inactive.
For COc1ccc(N=Nc2nc(-c3ccccc3)c(-c3ccccc3)[nH]2)cc1 the results were PP5 inh inactive, PREPL inh inactive, Rpn11 block 39, NadD block inactive, PP1 counter inactive, Rpn11 inh conf inactive, MMP-2 counter inactive and Thrombin FP inactive.
`O=C(Nc1ccccc1Cl)OC1CCCCC1` gave PP5 inh inactive, PREPL inh inactive, Rpn11 block inactive, NadD block inactive and PP1 counter inactive.
Screening O=[N+]([O-])c1ccc(O)c(N=Cc2sc3ccccc3c2O)c1 returned PP5 inh inactive, PREPL inh inactive, Rpn11 block 109.4, NadD block inactive, PP1 counter inactive, Rpn11 inh conf 41.7, MMP-2 counter inactive and Thrombin FP inactive.
`CC1=Nc2ccccc2/C1=C/c1nc(-c2ccc(C)s2)oc1O` gave PP5 inh inactive, PREPL inh inactive, NadD block inactive and PP1 counter inactive.
Screening O=C1OC(c2ccccc2)c2ccccc21 (stereo not drawn) returned PP5 inh inactive, PREPL inh inactive, Rpn11 block inactive, NadD block inactive and PP1 counter inactive.
Cc1cc2[nH]c(=O)cc(-c3ccccc3)n2n1 was read as PP5 inh inactive, PREPL inh inactive, Rpn11 block inactive, NadD block inactive and PP1 counter inactive.
For N#C/C(=C\c1ccc(Cl)cc1)C(=O)Nc1cccnc1 the results were PP5 inh inactive, PREPL inh inactive, Rpn11 block 91, NadD block inactive, PP1 counter inactive, Rpn11 inh conf inactive, MMP-2 counter inactive and Thrombin FP inactive.
For O=C(O)CSc1cc(C(=O)c2cc(F)ccc2O)cn2c(=O)c3c(-c4ccccc4)csc3nc12 the results were PP5 inh inactive, PREPL inh inactive, Rpn11 block 38.6, NadD block inactive, PP1 counter 17.4, Rpn11 inh conf inactive, MMP-2 counter 44.0 and Thrombin FP inactive.
O=C(NCc1ccccc1)/C(=C\c1cccc([N+](=O)[O-])c1)NC(=O)c1ccco1 was read as Rpn11 block inactive and NadD block inactive.
`COC(=O)c1ccc(CSc2ncnc3c2sc2nc(N4CCOCC4)c4c(c23)CCCC4)o1` gave PP5 inh inactive, PREPL inh inactive, Rpn11 block 41.4, NadD block inactive, PP1 counter inactive, Rpn11 inh conf inactive, MMP-2 counter inactive and Thrombin FP inactive.
O=c1cc(-c2ccc(O)cc2)oc2c1ccc1ccccc12 was read as PP5 inh inactive, PREPL inh inactive, Rpn11 block 45, NadD block inactive, PP1 counter inactive, Rpn11 inh conf 64, MMP-2 counter inactive and Thrombin FP inactive.
`CSc1nc2ccc3nc(NC(=O)c4cccs4)sc3c2s1` gave PP5 inh inactive, PREPL inh inactive, Rpn11 block 47, NadD block inactive, PP1 counter inactive, Rpn11 inh conf inactive, MMP-2 counter inactive and Thrombin FP inactive.
Screening CC(C)(C)c1cc(C(F)(F)F)c(C#N)c(=O)[nH]1 returned PP5 inh inactive, PREPL inh inactive, Rpn11 block 64.7, NadD block inactive, PP1 counter inactive, Rpn11 inh conf inactive, MMP-2 counter inactive and Thrombin FP inactive.
CC(=O)CCCC(NS(=O)(=O)CCC(Cl)(Cl)Cl)c1ccccc1 (stereo not drawn) was read as PP5 inh inactive, PREPL inh inactive, Rpn11 block inactive, NadD block inactive and PP1 counter inactive.
CC(C)NC(=O)c1ccc2c(c1)N(CC(=O)N1CCCCC1)C(=O)C(C)(C)O2 was read as PP5 inh inactive, PREPL inh inactive, Rpn11 block inactive, NadD block inactive and PP1 counter inactive.
Screening O=C(O)CCN1C(=O)/C(=C/c2ccc(-c3nc4ccccc4s3)o2)SC1=S returned PP5 inh inactive, PREPL inh inactive, Rpn11 block active, NadD block inactive, PP1 counter inactive, Rpn11 inh conf 173, MMP-2 counter inactive and Thrombin FP inactive.
`CC(C)(C)c1ccc(Oc2ccc(N)cn2)cc1` gave PP5 inh inactive, PREPL inh inactive, Rpn11 block 56, NadD block inactive, PP1 counter inactive, Rpn11 inh conf inactive, MMP-2 counter inactive and Thrombin FP inactive.
CCOC(=O)Cn1ncc2c3ccccc3n(CC(=O)OCC)c2c1=O was read as PP5 inh inactive, PREPL inh inactive, Rpn11 block inactive, NadD block inactive and PP1 counter inactive.
`CC(C)(C)S(=O)N1Cc2cc(C(=O)N[C@@H]3CCN(Cc4ccccc4)C3)nc(-c3cccc(-c4cc5ccccc5o4)c3)c2[C@@H]1CCO` (stereo partly drawn) gave Rpn11 block 67.7, NadD block inactive, Rpn11 inh conf inactive, MMP-2 counter inactive and Thrombin FP inactive.
Screening CCCc1c(C)[nH]c2ccc(C(=O)O)cc2c1=S returned Rpn11 block 98.4, NadD block inactive, Rpn11 inh conf 73.7, MMP-2 counter inactive and Thrombin FP inactive.
Screening COc1ccc(CNc2ccc(Br)cc2)cc1 returned PP5 inh inactive, PREPL inh inactive, Rpn11 block inactive, NadD block inactive and PP1 counter inactive.
`CCOC(=O)COn1c(-n2nc(C)cc2C)nc2ccccc2c1=O` gave PP5 inh inactive, PREPL inh inactive, Rpn11 block inactive, NadD block inactive and PP1 counter inactive.
For CC(C)(C)c1nc2ccccc2c2nnc(SCC(=O)Nc3nc4ccccc4s3)n12 the results were PP5 inh inactive, PREPL inh inactive, Rpn11 block 188, NadD block inactive, PP1 counter inactive, Rpn11 inh conf 81, MMP-2 counter inactive and Thrombin FP inactive.
